# From PubChem BioAssay
# Shown are actives, neighbours in structure and some others; about 17% of the full set was active somewhere.
# TGFb SMAD3 inh – qHTS for Inhibitors of TGF-b. 1.2% of 410,000 active. Potency, µM (series often up to 46.1 µM), inactives show at the top dose activity, negative = inhibition, usual class: inhibitors. HepG2 CAGA-GFP TGF-b/SMAD3 reporter, GFP fluorescence, 18 h; TGF-beta stimulated, 500 pg/mL final; note: % is set by controls: 0 for no effect and ±100 for the full control effect; nearly all actives have a fitted effect of over 65% in size
#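 Using HEPG2 CAGA-GFP reporter cells at 1000 cells/well, we pinned test compounds, stimulated with recombinant TGF-beta (500 pg/mL final) and measured total well GFP after 18 h.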
# ATXN2 expr inh – Primary qHTS for Inhibitors of ATXN expression | HEK-293 ATXN2-luciferase reporter, luminescence, 24 h | Potency, µM (titrated, usually from 57 µM), without a hit: at the top dose activity change, negative = inhibition, hits mostly inhibitors | 0.72% of 360,000 active; note: % is set by controls: 0 for no effect and ±100 for the full control effect; nearly all actives have a fitted effect of over 55% in size
#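 qHTS (up to 57 uM final) was run with 24 h compound exposure of reporter cells at 37 °C. Each well was multiplexed: SteadyGlo luminescence measured ATXN2-luciferase expression after a fluorogenic Gly-Phe-AFC viability readout (25 uM final).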
# DT40 TDP1 no CPT – qHTS for Inhibitors of human tyrosyl-DNA phosphodiesterase 1 (TDP1): qHTS in cells in absence of CPT; AID 686978, 2013; Potency, µM (highest dose often 46.2 µM), without a hit: at the highest dose activity change, negative = growth inhibition, usual class: inhibitors; DT40 Tdp1-/- hTDP1 cells, no CPT, ATP luminescence, 48 h; 15% of 420,000 active; note: % is set by controls: 0 for no effect and ±100 for the full control effect; nearly all actives have a fitted effect of over 55% in size
#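 A cellular qHTS used chicken DT40 cells lacking endogenous Tdp1 but carrying stably transfected human TDP1. Compounds were applied without camptothecin, and cell growth kinetics were judged by ATP-dependent luminescence after ≥48 hr.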
# TDP1 cell CPT – qHTS for Inhibitors of human tyrosyl-DNA phosphodiesterase 1 (TDP1): qHTS in cells in presence of CPT | Potency, µM (highest dose often 46.2 µM), for inactives: at the highest dose activity change, negative = growth inhibition, most hits filed as inhibitors | 12% of 420,000 active | chicken DT40 Tdp1-/-;hTDP1 cells + 20 nM CPT, ATP luminescence, 48 h; note: % is set by controls: 0 for no effect and ±100 for the full control effect; nearly all actives have a fitted effect of over 55% in size
#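 Chicken DT40 Tdp1-/- cells complemented with human TDP1, 400 cells/well, exposed to compounds plus 20 nM camptothecin for at least 48 h at 37 C; viability read as ATP content by CellTiter-Glo luminescence.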
# HepG2 tox – qHTS for Inhibitors of TGF-b: Cytotox Counterscreen; HepG2 CAGA-GFP viability, ATP luminescence, 18 h; Potency, µM (highest dose often 46.1 µM), without a hit: top-dose activity change, negative = cytotoxicity, actives largely listed as cytotoxic; AID 588856, 2011; 0.76% of 410,000 active
#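 HepG2 CAGA-GFP cells (1000/well, DMEM with 1% FBS) received compound, then TGF-beta at 500 pg/mL final, and were incubated 18 hours at 37 degrees C. Viability was read by CellTiter-Glo luminescence. Media-only wells were set as complete cell-killing and DMSO as no toxicity.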
# S2 tox – Viability Counterscreen for Primary qHTS for Inhibitors of ATXN expression | Potency, µM (series often up to 56.7 µM), hits mostly cytotoxic | AID 651635, 2014 | S2 cells (HEK-293 line with an ATXN2-luciferase reporter) viability, CellTiter-Fluor protease fluorescence, 24 h | 0.49% of 400,000 active; note: nearly all actives have a fitted effect of over 40% in size
# Starred values were filed as active, the others as inactive; i = inactive; ? = inconclusive; . = not tested or not shown; [ ] = dose if it differs, or a comment. Calls come from the whole dose curve; as a rule, active = well fitted curve in the direction sought with a large enough effect; inconclusive = small, poorly fitted or top-dose-only effect, or another doubt; inactive = no such curve, though single readings can be large; an effect the other way counts as inactive or inconclusive. Potency is the fitted concentration of half-maximal effect.
SMILES,TGFb SMAD3 inh,ATXN2 expr inh,DT40 TDP1 no CPT,TDP1 cell CPT,HepG2 tox,S2 tox
Cc1nn(C)c(C)c1S(=O)(=O)N1CCCC(C(=O)N2CCN(c3ccc(Cl)cc3)CC2)C1 (centres undefined),0.0%,-31.1%,6.51µM*,11.6µM*,-13.4%,i
O=C(c1cccc2ccccc12)C1CCCN(C(=O)c2ccc(N3CCOCC3)cc2)C1 (centres undefined),-11.6%,-22.1%,23.1µM*,?,-13.7%,i
Cc1cccc(OCCn2c(NC(=O)c3ccco3)nc3ccccc32)c1,-6.4%,?,?,25.9µM*,-24.1%,.
Cc1ccccc1N1C(=O)c2cccc3cccc(c23)C1=O,?,-15.9%,-13.5%,-24.7%,-12.1%,i
Cc1ccc(C)c(N2C(=O)N(C)c3ccccc3S2(=O)=O)c1,-0.7%,-22.6%,?,?,-8.0%,i
CCN(C(=O)CSc1ccc2ccccc2n1)C1CCCCC1,?,3.9%,?,?,5.4%,?
CCOc1ccccc1C(=O)OC(C)C(=O)Nc1ccc(S(=O)(=O)N2CCCC2)cc1 (centres undefined),-26.2%,.,?,-22.7%,-86.8%,i
Nc1c(C(=O)NCCN2CCOCC2)c2nc3ccccc3nc2n1-c1ccccc1,-29.4%,-13.1%,16.4µM*,?,-22.5%,.
O=C(Cc1cccs1)NCc1ccc(F)cc1,-14.5%,-2.2%,-0.4%,7.6%,-0.3%,i
COc1cccc(CC(=O)NCc2ccc3c(c2)CCN3C(C)=O)c1,-1.7%,.,-26.2%,-10.1%,-19.0%,.
Cc1ccc(Cn2c(C)c3cnn(CC(=O)N4CCN(c5ccc(F)cc5)CC4)c(=O)c3c2C)cc1,?,.,11.6µM*,10.3µM*,-24.0%,.
O=C(CCl)N(C1CCCC1)C1CCS(=O)(=O)C1 (centres undefined),?,?,14.6µM*,18.4µM*,-43.1%,?
CCOC(=O)c1cccc(NS(=O)(=O)c2ccc3[nH]c4c(c3c2)CCCC4)c1,14.1µM*,?,?,23.1µM*,-53.5%,?
CCC(C)(C)NC(=O)c1cc(S(=O)(=O)N2CCCCC2)ccc1N1CCOCC1,4.8%,-7.2%,1.9%,-1.6%,-11.9%,i
C/C(=N\NC(=O)c1cccc(Br)c1)c1ccccn1,?,?,0.92µM*,0.731µM*,-35.4%,?
CC(=O)c1cccc(-c2ccnc3c2CC(C(=O)Nc2cccc(Oc4ccccc4)c2)O3)c1 (centres undefined),-0.6%,-9.5%,?,?,-13.3%,i
O=C(COc1ccccc1)NCC(c1cccs1)S(=O)(=O)c1ccc(Cl)cc1 (centres undefined),-26.2%,-2.9%,23.1µM*,?,-20.4%,i
O=C(N[C@@H]1CC[C@@H](CCn2cc(-c3ccccc3)nn2)O[C@@H]1CO)c1cnccn1,.,.,-1.4%,14.0%,.,.
CCn1c(SCC(=O)N2CCN(c3ccc(Cl)cc3)CC2)nc2ccccc2c1=O,-2.1%,-5.8%,?,?,-14.7%,?
COc1ccc(NC(=O)Nc2cc(C)ccc2F)cc1OC,-1.5%,54.4%,-12.7%,-1.7%,-8.6%,i
